Measured values taken from PubChem BioAssay (EPA / NIEHS).
Active and inactive are the calls of the source. How the source made its calls: active means hit-call score of the fitted dose curve at least 0.9, where 1 is the maximum; inactive means score below 0.9.

Assay: ATG_PBREM_CIS: Attagene CIS-FACTORIAL HepG2 Assay for human Phenobarbital-responsive Enhancer Module (PBREM) (AID 2282955)
Settings: HepG2 PBREM cis-reporter, Attagene multiplexed transcription; actives raise or lower the signal
Protocol: ATG_CIS is a cell-based, multiplexed-readout assay that uses HepG2, a human liver cell line, with measurements taken at 24 hours after chemical dosing in a 24-well plate.ATG_PBREM_CIS is one of 52 assay component(s) measured or calculated from the ATG_CIS assay. It is designed to make measurements of mRNA induction, a form of inducible reporter, as detected with fluorescence intensity signals by Reverse transcription polymerase chain reaction (RT-PCR) and Capillary electrophoresis technology.Data from the assay component ATG_PBREM_CIS was analyzed into 1 assay endpoint. This assay endpoint, ATG_PBREM_CIS, was analyzed with bidirectional fitting relative to DMSO as the negative control and baseline of activity. Using a type of inducible reporter, measures of mRNA for gain or loss-of-signal activity can be used to understand the reporter gene at the transcription factor-level as they relate to the gene NR1I3. Furthermore, this assay endpoint can be referred to as a primary readout, because this assay has produced multiple assay endpoints where this one serves a reporter gene function. To generalize the intended target to other relatable targets, this assay endpoint is annotated to the nuclear receptor intended target family, where the subfamily is non-steroidal.
Human liver HepG2 cells are transiently transfected with multiple reporter transcription units (MRTUs) in 6-well plates using FuGene 6 reagent (Roche; 3 ml FuGene/1 mg DNA). The MRTU constructs are regulated by a cis-regulating element (promoter). […] A major difference between the CIS and TRANS system is that in CIS activities of endogenous TFs are measured, whereas the TRANS assay evaluates changes in activities of exogenous, chimeric NR-Gal4 proteins. […] At the end of 24 hour incubation, total RNA was isolated using TriZol reagent (Invitrogen). The isolated RNA is then reverse-transcribed using oligo(dT) primer and Mo-MLV reverse transcriptase (Invitrogen) with DNAse I (Ambion) treatment for 30 min. The one-tenth of the produced cDNA was amplified by PCR using Taq DNA polymerase (Invitrogen) and two reporter sequence-specific primers. The PCR products were fluorescently labeled by primer extension with 6-arboxyfluorescein (6-FAM) 5'-labeled reporter sequence-specific primer (2 min at 95 C, 20 s at 68 C and 10 min at 72 C) and these products were digested with 5U of HpaI (New England Biolabs) for 2h at 37 C. The fragments were purified using Qiaquick PCR columns (Qiagen), analyzed on an ABI 3130xL genetic analyzer (Applied Biosystems) with peak positions identified by using a set of X-rhodamine (ROX)-labeled MapMarker1000 molecular weight standards (BioVentures). The raw capillary electrophoresis data was processed using Attagraph software (Attagene).
For `CCCCC(CC)COP(=O)(Oc1ccccc1)Oc1ccccc1` (stereo not given), the outcome was “inactive”. With `Cc1cc(C)c(C(=O)P(=O)(c2ccccc2)c2ccccc2)c(C)c1` the outcome was “inactive”. In the case of `N#C/C=C/c1ccccc1`, the outcome is reported as “inactive”. With `Cc1ccc(C(=O)Cl)cc1` the outcome was “inactive”. With `CCOP(=S)(OCC)SCn1nnc2ccccc2c1=O` the AC50 was 1.32 µM (active). For `OCC(F)(F)OC(F)(F)C(F)(F)OC(F)(F)CO`, the outcome was “inactive”. With `CO/N=C(/C(=O)OC)c1ccccc1COc1ccccc1C` the outcome was “inactive”. With `O=C(O)C(F)(F)OC(F)(F)C(F)(F)OC(F)(F)C(=O)O` the outcome was “inactive”. For `CC(O)C(F)(F)C(F)(F)F` (stereo not given), the outcome was “inactive”. In the case of `O=C(CBr)OCc1ccccc1`, the outcome is reported as “inactive”. For `CCCCOCCOP(=O)(OCCOCCCC)OCCOCCCC`, the outcome was “inactive”. In the case of `CC(O)C#N` (stereo not given), the outcome is reported as “inactive”. With `O=C(O)C(F)(F)C(F)(F)C(=O)O` the outcome was “inactive”. In the case of `O=c1ssc(Cl)c1Cl`, the AC50 is reported as 50.3 µM (active). With `CC(=O)CCc1ccc2c(c1)OCO2` the outcome was “inactive”. In the case of `COP(=O)(O)OC`, the outcome is reported as “inactive”. In the case of `Nc1ccc(Cl)cc1`, the outcome is reported as “inactive”. In the case of `Nc1cc2c3c(c1)C(c1ccccc1)=N[C@@H](NC(=O)c1cccnc1)C(=O)N3CC2`, the AC50 is reported as 41.9 µM (active). In the case of `O=C(O)C1C(C(=O)O)C2(Cl)C(Cl)=C(Cl)C1(Cl)C2(Cl)Cl` (stereo not given), the outcome is reported as “inactive”. In the case of `O=[N+]([O-])c1cc(Cl)ccc1Cl`, the outcome is reported as “inactive”. With `CC1=C(C(=O)Nc2ccccc2)S(=O)(=O)CCO1` the outcome was “inactive”. In the case of `CC(Cc1ccc(OCC(=O)O)cc1)NCC(O)c1csc(C(F)(F)F)n1` (stereo not given), the outcome is reported as “inactive”. With `COP(N)(=S)OC` the outcome was “inactive”. In the case of `[N-]=[N+]=[N-]`, the outcome is reported as “inactive”. For `CCOP(=S)(OCC)SCS(=O)(=O)CC`, the outcome was “inactive”. With `COP(=O)(CCC(=O)NCO)OC` the outcome was “inactive”. In the case of `Nc1ccc([N+](=O)[O-])cc1Cl`, the outcome is reported as “inactive”. In the case of `ClC(Cl)c1ccccc1`, the outcome is reported as “inactive”. With `C=CC(=O)OCC(F)(F)C(F)F` the outcome was “inactive”. For `CCCCCCCc1ccc(O)cc1`, the outcome was “inactive”. With `CCCCN(CCCC)SN(C)C(=O)Oc1cccc2c1OC(C)(C)C2` the outcome was “inactive”. In the case of `OCC(F)(F)OC(F)(F)C(F)(F)OC(F)(F)C(F)(F)OC(F)(F)F`, the outcome is reported as “inactive”. For `CCOP(=O)(O)C(N)=O`, the outcome was “inactive”. For `Nc1ccc2ccccc2c1`, the outcome was “inactive”. For `CCCCOCC1CO1` (stereo not given), the outcome was “inactive”. For `Cc1cccc(N)c1`, the outcome was “inactive”. With `N#Cc1ccc(O)cc1` the outcome was “inactive”. In the case of `CSC(C)(C)C=NO`, the outcome is reported as “inactive”. For `Cc1ccc(N)cc1N`, the outcome was “inactive”. For `CCOC(=O)c1ccccc1C(=O)OCC`, the outcome was “inactive”.
